From PubChem
HepG2 viability: counter-screen for TGF-b inhibitors: cytotoxicity in HepG2 cells; Potency, µM (titrated, usually from 46.1 µM), most hits filed as cytotoxic; AID 588856; HepG2 CAGA-GFP viability, ATP luminescence, 18 h; 410,000 tested, 0.76% active
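HepG2 CAGA-GFP cells (1000/well, DMEM with 1% FBS) received compound, then TGF-beta at 500 pg/mL final, and were incubated 18 hours at 37 degrees C. Viability was read by CellTiter-Glo luminescence. Media-only wells were set as complete cell-killing and DMSO as no toxicity.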
Gal4-VP16 FLuc: Gal4-VP16 reporter inhibition counter-screen; 310,000 tested, 3.5% active; Potency, µM (top dose mostly 53.6 µM), most hits filed as inhibitors; AID 2546; Drosophila S2 Gal4-VP16 UAS-luciferase, luminescence, 20 h;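 further: Gal4-VP16 expression switched on by copper sulfate through the metallothionein promoter; nearly all actives have a fitted effect of over 50% in size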
RORg inh: ROR gamma (mouse) transcription inhibition; P51450; Drosophila S2 Gal4-RORgamma UAS-luciferase reporter, 20 h; Potency, µM (doses to about 53.6 µM), actives largely listed as inhibitors; 310,000 tested, 5.4% active; further: nearly all actives have a fitted effect of over 60% in size
Target sequence (P51450 whole entry, looked up, the tested form may be a part): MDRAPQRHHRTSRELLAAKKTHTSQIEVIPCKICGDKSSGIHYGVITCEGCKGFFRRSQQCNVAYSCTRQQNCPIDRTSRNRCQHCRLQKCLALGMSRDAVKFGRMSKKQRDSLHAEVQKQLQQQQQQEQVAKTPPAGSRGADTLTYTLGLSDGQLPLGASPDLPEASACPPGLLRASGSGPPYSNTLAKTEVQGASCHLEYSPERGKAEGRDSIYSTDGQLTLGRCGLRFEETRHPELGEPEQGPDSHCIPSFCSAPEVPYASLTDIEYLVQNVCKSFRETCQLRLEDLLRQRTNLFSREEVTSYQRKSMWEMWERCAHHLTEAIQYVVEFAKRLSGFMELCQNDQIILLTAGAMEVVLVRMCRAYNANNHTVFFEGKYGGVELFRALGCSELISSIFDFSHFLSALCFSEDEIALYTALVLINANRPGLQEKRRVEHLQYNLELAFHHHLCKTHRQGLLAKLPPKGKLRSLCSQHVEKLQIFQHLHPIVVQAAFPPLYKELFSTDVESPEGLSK
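Compounds are pin-transferred onto Drosophila Schneider cells expressing a copper-inducible Gal4–ROR gamma transactivation domain fusion. After 1 hr, copper sulfate is added to 700 uM final; luciferase is read 20 hr later.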
ATXN viability: reduces viability in counter-screen for ATXN expression inhibitors; S2 cells (HEK-293 line with an ATXN2-luciferase reporter) viability, CellTiter-Fluor protease fluorescence, 24 h; Potency, µM (series often up to 56.7 µM), most hits filed as cytotoxic; 400,000 tested, 0.49% active; AID 651635; further: nearly all actives have a fitted effect of over 40% in size
ATXN2 expr inh: reduces ATXN2 reporter expression in HEK-293 cells; Potency, µM (top dose mostly 57 µM), actives largely listed as inhibitors; 360,000 tested, 0.72% active; AID 1745845; HEK-293 ATXN2-luciferase reporter, luminescence, 24 h; further: nearly all actives have a fitted effect of over 55% in size
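qHTS (up to 57 uM final) was run with 24 h compound exposure of reporter cells at 37 °C. Each well was multiplexed: SteadyGlo luminescence measured ATXN2-luciferase expression after a fluorogenic Gly-Phe-AFC viability readout (25 uM final).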
TGFb SMAD3 inh: inhibitors of TGF-b signaling | Potency, µM (series often up to 46.1 µM), hits mostly inhibitors | HepG2 CAGA-GFP TGF-b/SMAD3 reporter, GFP fluorescence, 18 h; TGF-beta stimulated, 500 pg/mL final | AID 588855 | 410,000 tested, 1.2% active; further: nearly all actives have a fitted effect of over 65% in size
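Inhibition of TGF-beta-driven CAGA-GFP reporter expression in HEPG2 cells is measured by cellular GFP fluorescence after 18 h stimulation with 500 pg/mL recombinant TGF-beta in 1% FBS medium at 37 degrees C.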
Numbers stand for hits; – = inactive; ? = inconclusive; · = no result given; ! = a repeat was not active; [ ] = remark or other dose. Rows were chosen to be rich in hits. Some 6.1% of all compounds tested hit in one or more screens of this group. The call rests on the fitted dose curve; in most records, active means well fitted curve in the direction sought with a large enough effect; inconclusive means small, poorly fitted or top-dose-only effect, or another doubt; inactive means no such curve, though single readings can be large; an effect the other way counts as inactive or inconclusive.

SMILES | HepG2 viability | Gal4-VP16 FLuc | RORg inh | ATXN viability | ATXN2 expr inh | TGFb SMAD3 inh
COc1ccc(CCNc2nccn(-c3ccc(C)c(C)c3)c2=O)cc1OC | – | · | · | ? | – | ?
C[C@H]1CCC[C@@H](O)CCC/C=C/c2cc(O)cc(O)c2C(=O)O1 | – | – | – | ? | 14µM | ?
C/C(=N\N1CCCCC1c1cccnc1)c1c(O)n(C2CCCCC2)c(=S)[nH]c1=O (centres undefined) | – | 4µM | 3.2µM | – | – | –
CCOC(=O)N(C)C(=O)CSP(=S)(OCC)OCC | · | – | – | · | · | ·
O=C(Oc1ccc([N+](=O)[O-])cc1)N1CCC(C(O)(c2ccc3c(c2)OCO3)c2ccc3c(c2)OCO3)CC1 | · | · | · | · | – | ·
Cc1cccc(-n2c(O)c(/C=N/NC(=O)c3ccncc3)c(=O)[nH]c2=O)c1 | – | – | 35µM | ? | – | –
c1nc[n]([Sn]([CH]2CCCCC2)([CH]2CCCCC2)[CH]2CCCCC2)n1 | · | 22µM | ? | · | · | ·
Clc1cc(Cl)c(Cl)c(Cl)c1 | · | – | – | · | · | ·
CN(C)S(=O)(=O)c1ccc(C(=O)NNc2nc(-c3ccccc3)c3cc(Br)ccc3n2)cc1 | – | ? | 7.1µM | – | – | –
CCCCn1nc(C)c(C(=O)O)c1Cl | – | – | – | – | · | –
O=C(CNC(=O)c1ccc(Cl)cc1)Nc1ccc(Br)cc1C(=O)c1ccccc1 | – | – | ? | – | –[11.3 µM] | ?
O=C(O)c1cccs1 | – | · | · | · | · | –
CC(c1nc2ccccc2c(=O)[nH]1)N(C)CCOc1ccc(Cl)cc1 (centres undefined) | – | ? | 7.1µM | – | · | –
COc1ccc(Oc2cc(NC(=O)c3nn(C)cc3[N+](=O)[O-])cc([N+](=O)[O-])c2)cc1 | 18µM | – | – | – | – | 10µM
CCC#N | · | – | – | · | · | ·
CCn1ccnc1CN1CCCC(C(=O)c2cccc(C(F)(F)F)c2)C1 (centres undefined) | – | 10µM | 2µM | – | ? | –
C=C(C)C1Cc2c(ccc3c2OC2COc4cc(OC)c(OC)cc4C2C3=O)O1 (centres undefined) | · | ? | 0.035µM | · | · | ·
O=C(N/N=C/c1c(O)n(C2CC2)c(=S)[nH]c1=O)c1ccccc1O | – | 7.1µM | 5.6µM | – | – | –
Cc1ccc(-n2c(O)c(/C=N/NC(=O)c3ccncc3)c(=O)[nH]c2=O)cc1 | – | – | – | – | · | –
Cc1ccc2c(c1)C1(CCN(CCc3nc(-c4ccccc4)oc3C)CC1)OC(=O)N2 | · | – | – | · | · | ·
O=C(N/N=C/c1c(O)n(-c2ccccc2)c(=O)[nH]c1=O)c1ccncc1 | – | – | – | – | – | ?
CCCCn1c(-c2nn(C)cc2Cl)n[nH]c1=S | – | ? | 13µM | – | – | –
O=C(c1cccc(C(F)(F)F)c1)C1CCCN(Cc2ncc[nH]2)C1 (centres undefined) | – | 16µM | – | – | – | –
O=C1NC(=O)N(c2ccccc2)C(=O)/C1=C/C=C/c1ccco1 | – | ? | ? | 18µM | · | ?
CC(=O)N(C)c1cccc(-c2ccnc3c(C(=O)c4cccs4)cnn23)c1 | · | · | · | · | – | ·
SMILES | HepG2 viability | Gal4-VP16 FLuc | RORg inh | ATXN viability | ATXN2 expr inh | TGFb SMAD3 inh
COc1cccc(/C=N/NC(=O)c2c(C)nc3ccc(Br)cn23)c1 | – | ? | 14µM | – | –[11.3 µM] | –
Cc1coc2c1CCC(C)C2 (centres undefined) | · | – | – | · | · | ·
CCn1c(O)c(C=Nc2ccc(S(N)(=O)=O)cc2)c(=O)n(CC)c1=S | – | – | – | – | – | –
CCOC(=O)c1cc(-c2ccccc2)n(CCCC(=O)Nc2ccc(C)c(C)c2)c1C | – | · | · | · | · | ?
CC(O)CN1CCN(CC(=O)[O-])CCN(CC(=O)[O-])CCN(CC(=O)[O-])CC1.[Gd+3] (centres undefined) | · | · | · | – | – | ·
CCCCCSc1cc(OC)c(CCN)cc1OC | – | ? | 7.1µM | ? | – | ?
Cc1cc(S(=O)(=O)NC(C)C)ccc1OCC(=O)N1CCN(Cc2ccc3c(c2)OCO3)CC1 | – | 7.9µM | – | – | – | ?
CCOC(=O)CCCc1cc[c]([Sb](=[O])([OH])[OH])cc1 | – | · | · | · | · | ?
NC(=O)c1ccc(N=Nc2c(O)[nH]c(=O)[nH]c2=O)cc1 | · | – | – | · | · | ·
O=C(N/N=C/c1c(O)n(CCC2=CCCCC2)c(=S)[nH]c1=O)c1ccccc1 | – | ? | 5µM | – | ? | ?
COc1ccc(C(=O)C2CCCN(C3CSCCSC3)C2)c(C)c1 (centres undefined) | – | – | 10µM | – | – | –
C[C@@H]1C[C@@H]2[C@H]([C@H]3C=C(COC(=O)c4ccccc4)[C@@H](O)[C@]4(O)[C@@H](O)C(OC(=O)c5ccccc5)=C[C@@]14C3=O)C2(C)C | · | – | – | · | · | ·
CCCC1COC(Cn2cncn2)(c2ccc(Cl)cc2Cl)O1 (centres undefined) | – | 18µM! | ? | – | – | –
CN(C)C(=Nc1ccccc1)P(=S)(N(C)C)N(C)C | – | – | 10µM | – | – | –
N#CC(Br)Br | – | – | 2.5µM | – | – | –
Cc1cc(C(=O)CN2C(=O)c3ccccc3C2=O)c(C)n1C1CC1 | – | 16µM | – | – | – | –
O=C1C=CC(=O)C(Cl)=C1 | · | ? | 11µM | · | · | ·
CC(C)NS(=O)(=O)c1ccc(OCC(=O)N2CCN(Cc3ccc4c(c3)OCO4)CC2)c(Cl)c1 | – | ? | – | – | – | ?
Cc1cc(/C=C2\C(=O)NC(=O)N(c3ccc(Cl)cc3)C2=O)c(C)n1-c1sc2c(c1C#N)CCCC2 | – | – | – | ? | · | 3.5µM
O=C(CN1CCN(C(=O)CNC(=O)c2ccc(-c3ccccc3)cc2)CC1)Nc1ccccc1Cl | – | · | · | ? | · | –
CCc1ccc(N2C(=O)NC(=O)/C(=C\c3cccn3CCOc3ccc(C(C)C)cc3)C2=O)cc1 | – | 0.4µM | – | ? | – | –
C[C@H]1CC[C@@H]2[C@@H](C)[C@H]3[C@H](C[C@H]4[C@@H]5CC=C6C[C@@H](O[C@@H]7O[C@H](CO)[C@H](O)[C@H](O[C@@H]8O[C@H](CO)[C@@H](O)[C@H](O)[C@H]8O)[C@H]7O[C@@H]7O[C@@H](C)[C@H](O)[C@@H](O)[C@H]7O)CC[C@]6(C)[C@H]5CC[C@]34C)N2C1 | 13µM | – | – | · | ? | ?
COC[C@@H](NC(C)=O)C(=O)NCc1ccccc1 | · | · | · | – | – | ·
C[C@@H]1CC2C3CC=C4C[C@@H](O)CC[C@]4(C)C3CC[C@]2(C)[C@H]1O (some centres undefined) | – | · | · | – | – | –
Cn1c(O)c(C2=NNC(c3ccc(Cl)cc3)C2)c(=O)n(C)c1=O (centres undefined) | – | 5µM | 7.1µM | – | – | –
